From PubChem BioAssay (NCI)
This is part of a sample that, as a whole, favours compounds with a hit. Of some 83,000 tested, about 20% had one in any assay.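 96-well plates, one dose, 48 hours. Percent growth reported; active if below 10.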 A number with no mark means an inactive call. Active and inactive are the calls of the source.

Assays:
Assay in all cases: NCI-60 one-dose screen, 48 h (100 = growth as untreated, 0 = no growth, -100 = all killed)
Conditions in all cases: 10 µM unless noted
HCT-15 colon = tested on: HCT-15 colon
HT29 colon = tested on: HT29 colon
SNB-75 CNS = tested on: SNB-75 CNS
SNB-19 CNS = tested on: SNB-19 CNS
U251 CNS = tested on: U251 CNS
PC-3 prostate = tested on: PC-3 prostate
SK-MEL-5 melanoma = tested on: SK-MEL-5 melanoma
UACC-62 melanoma = tested on: UACC-62 melanoma
LOX IMVI melanoma = tested on: LOX IMVI melanoma
SK-MEL-28 melanoma = tested on: SK-MEL-28 melanoma

SMILES	growth (HCT-15 colon)	growth (HT29 colon)	growth (SNB-75 CNS)	growth (SNB-19 CNS)	growth (U251 CNS)	growth (PC-3 prostate)	growth (SK-MEL-5 melanoma)	growth (UACC-62 melanoma)	growth (LOX IMVI melanoma)	growth (SK-MEL-28 melanoma)
C=CCOC(=O)C1=C(C)NC2=C(C(=O)CC(C)(C)C2)C1c1ccc(OC)cc1 (stereo not given)	105%	102%	81.2%	92.2%	103%	88.3%	108%	81.1%	102%	104%
Cn1c(-c2ccccc2)cc(=O)n1-c1ccccc1	104%	106%	92.9%	108%	109%	100%	104%	103%	101%	113%
C#CCO[C@H]1CC[C@H](OCC#C)[C@@H]2[C@H]1[C@H]1C[C@@H]3[C@@]4(C)CCC[C@@](C)(C(=O)OC)[C@@H]4CC[C@@]23C=C1C(C)C	91.8%	53.6%	94.7%	96.1%	46.8%	44.8%	87.6%	74.6%	-64.5% (active)	102%
CN1CCC2(CC1)N=C(SCC(=O)Nc1cnc3ccccc3c1)C(c1ccc(Br)cc1)=N2	12%	-67.1% (active)	25.4%	40.7%	-24.7% (active)	21.3%	-96.2% (active)	-78.9% (active)	-78.5% (active)	-70.1% (active)
Cc1ccc(C(=O)CC(=O)C(F)(F)C(F)(F)C(F)(F)F)s1	105%	110%	96%	104%	108%	92.8%	106%	96.6%	104%	110%
CC(C)(C)c1nn(-c2ccccc2)c2c1C(=O)CSC(c1ccccc1Cl)N2 (stereo not given)	25.1%	18.5%	-1.74% (active)	39.8%	33.2%	15.5%	11.6%	38.7%	35.5%	47.3%
C(=Nc1ccc(-c2ccc(N=Cc3ccccc3)cc2)cc1)c1ccccc1	106%	93.9%	83.4%	107%	98.3%	80.3%	105%	93.7%	105%	99.9%
CCN1C(=O)N(CC)C2C1N=C(SC)N2/N=C/C=C/c1ccccc1OC (stereo not given)	7.58% (active)	3.96% (active)	44.6%	15.4%	16.1%	18.4%	0.74% (active)	30.5%	14.6%	51.5%
O=C(NO)c1ccc(CNc2cccc3nc(C4CC4)n(-c4ccccc4)c(=O)c23)cc1	7.98% (active)	24.8%	33%	25.9%	-7.99% (active)	-47% (active)	2.95% (active)	-22.2% (active)	-34.9% (active)	9.83% (active)
CC1OC(n2c3ccccc3c3c4c(c5c6ccccc6[nH]c5c32)C(=O)N(CCN2CCOCC2)C4=O)CC(O)C1O (stereo not given)	26.5%	13.4%	5.86% (active)	21.5%	10.4%	34%	5.46% (active)	21.1%	2.7% (active)	67.6%
COc1ccc2nc3ccccc3c(NCc3ccc(Cl)cc3)c2c1	5.04% (active)	-2.29% (active)	57.6%	26.4%	2.55% (active)	19.5%	11.7%	64.7%	-86.3% (active)	7.07% (active)
NS(=O)(=O)c1ccc(CCn2c(SCC(=O)N/N=C/c3cc4ccccc4[nH]3)nc3ccccc3c2=O)cc1	91.4%	39.2%	80%	58.6%	30.6%	40.2%	31.9%	53.3%	49.1%	88.3%
O/N=C/c1ccncc1	104%	94.5%	96.2%	122%	102%	95.9%	105%	111%	100%	115%
O=C(N/N=C/c1ccccc1O)c1ccncc1	28.5%	42.7%	86.2%	66.6%	39.2%	69.5%	75.5%	33.5%	50.8%	61.1%
CCCCCN(CCCCC)C(=O)C(CCC(=O)O)NC(=O)c1ccc(Cl)c(Cl)c1 (stereo not given)	112%	109%	93.3%	112%	101%	93%	90.5%	98.4%	99.9%	105%
CS(=O)(=O)c1ccc(C(=O)N2N=C(c3ccccc3)CC2c2ccc3c(c2)OCO3)cc1 (stereo not given)	85.7%	104%	88.2%	103%	91.4%	85.1%	101%	96.4%	95.5%	106%
O=C(N/N=C/c1ccc([N+](=O)[O-])o1)c1ccc(O)cc1	42.9%	17.1%	84.7%	54%	34%	87.4%	2.57% (active)	47.5%	12.9%	77.7%
CC(C)C/C=C/C=C/C(=O)N[C@@H](CC(N)=O)C(=O)N[C@@H]1C(=O)N[C@H](c2ccc(O)cc2)C(=O)N[C@H](CCCN)C(=O)N[C@H]([C@@H](C)O)C(=O)N[C@H](c2ccc(O)cc2)C(=O)N[C@H](c2ccc(O)cc2)C(=O)N[C@H]([C@H](C)O)C(=O)N[C@H](Cc2ccccc2)C(=O)N[C@H](CCCN)C(=O)N[C@H](c2ccc(O[C@H]3O[C@@H](CO)[C@@H](O)[C@@H](O)[C@H]3O[C@@H]3O[C@H](CO)[C@H](O)[C@H](O)[C@@H]3O)cc2)C(=O)N[C@H]([C@H](C)O)C(=O)N[C@H](c2ccc(O)cc2)C(=O)NCC(=O)N[C@H](CC(C)C)C(=O)N[C@H](C)C(=O)N[C@H](c2ccc(O)c(Cl)c2)C(=O)O[C@@H]1C(N)=O	70%	24.2%	81.9%	21%	-19% (active)	83.3%	26.2%	-4.24% (active)	36.8%	22.8%
CC(C)(C)c1ccc(C(=O)Nc2sc3cc(O)ccc3c2C(N)=O)cc1	43.9%	23.8%	95.9%	94.1%	77.5%	79.2%	96.6%	104%	23.3%	87.5%
CC(C)CCC(=O)[C@@H](C)[C@H]1[C@@H](OC2OCC(O)C(O)C2NS(C)(=O)=O)C[C@H]2[C@@H]3CC=C4C[C@@H](O)CC[C@]4(C)[C@H]3CC[C@]12C (stereo not given in full)	14%	19.6%	22.2%	32.1%	5.29% (active)	4.46% (active)	7.33% (active)	-22% (active)	21.9%	-36.1% (active)
CC[C@H](C)[C@H](N)C(=O)O	107%	109%	99.1%	105%	107%	99.1%	101%	102%	98.7%	109%
O=C1CCCN1C(O)CCN(Cc1ccccc1)Cc1ccc(Cl)cc1 (stereo not given)	125%	98.4%	101%	104%	102%	95.1%	106%	102%	97.2%	115%
CCN(CC)c1ccc2c(cc1=O)[C@@H](NC(C)=O)CCc1cc(OC)c(OC)c(OC)c1-2	30%	-26.4% (active)	22.1%	40.8%	11.8%	31.7%	7.17% (active)	19.4%	25.1%	62.3%
CC1(C)OC2OC3C(CN)OC(c4ccccc4)OC3C2O1 (stereo not given)	125%	106%	92.4%	110%	104%	97.1%	106%	105%	97.9%	114%
O=C(CC(=O)c1ccccc1F)Nc1ccc([N+](=O)[O-])cc1	87.8%	91.8%	79.1%	96.9%	94.7%	98.3%	86.4%	80.1%	99.7%	100%
C=C(C)[C@@H]1CC[C@]2(C(=O)NC(COC(=O)C(Cl)Cl)(COC(=O)C(Cl)Cl)COC(=O)C(Cl)Cl)CC[C@]3(C)[C@H](CC[C@@H]4[C@@]5(C)CC[C@H](OC(C)=O)C(C)(C)[C@@H]5CC[C@]43C)[C@@H]12	27.9%	4.68% (active)	81.2%	70.6%	23.4%	11.1%	62.1%	81%	32.4%	86.9%
